A selection follows.
aSyn UTR act: Activators working through SNCA 5'UTR binding (MLPCN). alpha-synuclein 5'UTR reporter, activators screen. activity score, % (tested at 7.5 µM), hits read low. 7.1% of 300,000 active; in the data active means activity score below about -60%
* marks the source's active call; other numbers are inactive results.

SMILES	aSyn UTR act
COc1ccc(OCCSc2nnc3sc4ccccc4n23)cc1	-131*
Cc1ccnc(NC(=O)C2CCN(S(=O)(=O)c3ccc(C)c(C)c3)CC2)c1	-81*
O=C1OC(c2ccc(Br)cc2)=N/C1=C\N1CCCCC1	-95*
O=C(/C=C/c1ccco1)Nc1ccc2nn(-c3ccccc3)nc2c1	-209*
CCC(=O)NC(c1ccc(OC)cc1)c1cc(Cl)c2cccnc2c1O (configuration not stated)	81
N#C/C(=C\c1ccncc1)c1nc2ccccc2[nH]1	-77*
C#CCn1cccc(C(=O)Nc2ccc(OC)cc2)c1=O	-63*
COc1cccc(/C=C/c2ccccn2)c1O	-98*
COc1cc(C(=O)Nc2ccc(C(C)=O)cc2)c(Br)c(OC)c1OC	-83*
Cc1nc(CC(=O)Nc2nc(-c3ccccc3)cs2)cs1	-66*
O=C(Nc1nc(-c2ccccc2)cs1)c1ccc(Br)o1	-79*
Cc1sc(NC(=O)c2ccccc2F)c(CN2CCCCC2C)c1C (configuration not stated)	-296*
CC(=O)N1CCN(c2ccc(NC(=O)c3ccc(Cl)c([N+](=O)[O-])c3)cc2)CC1	-70*
CCc1ccc(-c2cc(C(=O)Nn3cnnc3)c3ccccc3n2)cc1	74
COc1cccc(N2CCN(c3ncccn3)CC2)c1	-104*
Cc1cc2nc(-c3ccc(SCc4ccc(C#N)cc4)nc3)[nH]c2cc1C	-105*
CC(C)(C)c1ccc(C(=O)Nc2ccc(CN3CCS(=O)(=O)CC3)cc2)cc1	-68*
Cc1ccccc1-c1nc(-c2ccc(NC(=O)c3ccc(Br)o3)cc2)no1	-199*
Nn1c(COc2ccccc2)nc2ccccc2c1=O	-70*
Nc1nnnn1/N=C/C(Br)=C/c1ccccc1	-251*
Cc1c(C(=O)NC2CCC(C)CC2)oc2ccccc12 (configuration not stated)	-143*
Cc1ccc(NC(=O)C2=C(O)c3sccc3N(C)S2(=O)=O)cc1	-101*
COc1ccc2c(c1OC)C(=O)N(c1ccccn1)C2	-122*
COc1ccccc1-c1nnc2sc(-c3ccc(N(C)C)cc3)nn12	99
CC(=O)Nc1nc(CCC(C)C)cc2c1c(=O)oc1ccccc12	61
SMILES	aSyn UTR act
c1ccc(COc2ccc(-c3csnn3)cc2)cc1	-185*
COCCn1c(C(F)(F)F)ccc(NC(=O)c2ccccc2)c1=O	-97*
CCC(C)(C)C(=O)Nc1nnc(CCc2ccccc2)s1	-141*
CC(=O)c1cccc(NC(=O)Nc2ccc3c(c2)CCC3)c1	-91*
Oc1ccc(N=Cc2ccc(OCc3ccccc3)cc2)cc1	-92*
CC(On1c(-c2ccccc2)nc2ccc(Cl)cc21)C(=O)O (configuration not stated)	-62*
CCOc1ccc2c(c1)S/C(=C\c1cccs1)C(=O)N2	-134*
COc1ccc(-c2coc3cc4oc(=O)c5ccccc5c4cc23)cc1F	81
Cc1nn(-c2ccccc2)c(Cl)c1/C=C/C(=O)c1ccccc1	-107*
Cc1ccc(NC(=O)CSc2n[nH]c(-c3ccccn3)n2)cc1	59
c1ccc(-c2nc(-c3ccncc3)no2)cc1	-141*
N/C(Cc1ccc(Cl)cc1Cl)=N\OC(=O)c1ccccc1F	-72*
O=S(=O)(c1ccc(Cl)cc1)c1snnc1-c1ccccc1	116
CSc1ccc(C2NN=C(c3ccccc3)S2)cc1 (configuration not stated)	68
c1coc(CNc2nc3ccccc3s2)c1	-137*
O=C(N/N=C/c1cccc(NC(=O)c2ccc(Cl)cc2)c1)c1cccc(O)c1	-68*
Cc1ccc(Nc2ncnc3nc[nH]c23)cc1Cl	-146*
N#C/C(=C\C=C\c1ccccc1)C(=O)NCc1cccnc1	-70*
COc1cccc2cc(-c3ccccc3)c(=O)oc12	-113*
CC(=O)Oc1c(-c2ccc(Br)o2)oc2ccccc2c1=O	-66*
CCCCNC(=O)C1CCN(Cc2ccc(OCc3ccccc3)c(OC)c2)CC1	-115*
COc1cc2c(cc1NC(=O)COC(=O)Cn1cnc3ccccc31)oc1ccccc12	-76*
O=C(CCc1nc2ccccc2s1)c1ccccc1	-85*
O=S(=O)(Nc1ccc(-c2nc3cccnc3s2)cc1)c1ccccc1F	-84*
CO/N=C/c1ccc(Oc2ccc(C)cc2)nc1	-77*
SMILES	aSyn UTR act
COc1ccccc1-c1nn2c(=O)cc(C)nc2s1	-72*
COc1cc(/C=C2/CCC/C(=C\c3cc(O)c(OC)c(Cl)c3)C2=O)cc(Cl)c1O	-143*
Cc1cc(C(=O)NCCC2=CCCCC2)ccc1[N+](=O)[O-]	-121*
CCN1CCN(Cc2ccc(OCc3ccccc3)c(OC)c2)CC1	-90*
O=C(Nc1ccccc1)c1ccc(CSc2ncccn2)cc1	-95*
COc1ccc2cc(CCC(C)=O)ccc2c1	-126*
O=C(Cc1cc2ccccc2o1)NCc1ccc(F)cc1	-79*
CCC(=O)Nc1nc(C)c(-c2csc(Nc3ccccn3)n2)s1	-122*
Cc1ccc(O)c(-c2cc(-c3ccc(F)cc3)no2)c1	-109*
Cc1cc2ccccn2c1C(=S)NC(=O)c1ccccc1	-82*
CC(=O)Nc1ccccc1C(=O)C(=O)Nc1ccc(C)c(C)c1	-182*
Cc1cccc(CSC2=NN3CCCC(=O)N=C3S2)c1	-69*
O=C(COc1ccc(F)cc1Br)NCc1ccccn1	-88*
O=C(NCc1cccnc1)c1ccc([N+](=O)[O-])o1	-117*
Cn1c(-c2ccccc2)cc2c3no[n+]([O-])c3ccc21	-69*
COCOc1ccc(-c2cc(=O)c3c(O)cc(OCOC)cc3o2)cc1	-127*
COCC(=O)Nc1ccc(OCc2ccccc2)cc1	-79*
N#C/C(=C/c1ccc(N2CCCCCC2)o1)c1ccc(F)cc1	-111*
Cc1ccc(NC(=O)c2ccc(OC(=O)CCN3C(=O)c4ccccc4C3=O)cc2)cc1	-146*
COC(=O)C1=C(C)NC(C)=C(C(=O)OCC(C)C)C1c1ccccc1[N+](=O)[O-] (configuration not stated)	71
COc1ccc(/C=C/C(=O)Nc2ccccc2C)cc1S(=O)(=O)N1CCOCC1	-87*
CC1=NN(C(N)=S)C(=O)C1N=Nc1ccc(C)c(Br)c1 (configuration not stated)	-128*
CCNC(=S)NNC(=O)c1cc(-c2cccc(C)c2)nc2ccccc12	-116*
CCCCOc1ccc(C2CCC(C(C)=O)C(C)C2)cc1 (configuration not stated)	-169*
COC(=O)c1ccc2nc(NC(=O)C(C)C)sc2c1	-74*
SMILES	aSyn UTR act
COc1ccc(Sc2cnn(-c3ccccc3)c(=O)c2Cl)cc1	-73*
CCN(CC)C(=O)c1ccc(-c2cccs2)s1	-73*
O=C1C2C3C=CC(C3)C2C(=O)N1/N=C/c1ccc(-c2ccccc2[N+](=O)[O-])o1 (configuration not stated)	-77*
O=C(Nc1ccc(-c2cn3c(n2)SCC3)cc1)c1ccc2ccccc2n1	-186*
O=C(N=Nc1c(O)[nH]c2ccccc12)c1ccco1	-170*
O=C(NC(=S)Nc1ccc2c(c1)C(=O)c1ccccc1C2=O)c1ccc(F)cc1	-141*

Screening results (PubChem BioAssay)
